Data reported in PubChem BioAssay AID1159580 (chemical genetic matrix, 2015).
Several values for one entry are separate records, joined by “and”; a condition that tells them apart may be missing. Identical values can stand only once. The campaign covered roughly 5,500 compounds. About 2,000 (36%) were called active. Not shown: some 18% with an inconclusive outcome. Cut-off read from the data, not from the text of the source: active = normalized growth mostly below about 0.91 (no sharp cut-off); inconclusive = no clear call, values can overlap the other calls; inactive = mostly above about 0.92. The list shows a part of the results.

Assay: chemical genetic growth profiling, strain panel (AID 1159580);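 note: tested at 20 µM; growth read once vehicle control cultures reached saturation at 30 °C; 1 = growth at the plate median or of vehicle wells; lower values mean less growth of the strain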
Settings: growth OD
[1] = S. cerevisiae deletion strains, locus YBR021W, strain FUR4, stronger effect = lower value
[2] = S. cerevisiae deletion strains, locus YBR229C, strain ROT2, stronger effect = lower value
[3] = S. cerevisiae deletion strains, locus YCL029C, strain bik1, stronger effect = lower value
[4] = S. cerevisiae deletion strains, locus YDL035C, strain GPR1, stronger effect = lower value
[5] = S. cerevisiae deletion strains, locus YDL074C, strain BRE1, stronger effect = lower value
[6] = S. cerevisiae deletion strains, locus YDL101C, strain DUN1, stronger effect = lower value
[7] = S. cerevisiae deletion strains, locus YDL185W, strain tfp1, stronger effect = lower value
[8] = S. cerevisiae deletion strains, locus YDL192W, strain arf1, stronger effect = lower value
[9] = S. cerevisiae deletion strains, locus YDR101C, strain arx1, stronger effect = lower value
[10] = S. cerevisiae deletion strains, locus YDR162C, strain NBP2, stronger effect = lower value
[11] = S. cerevisiae deletion strains, locus YDR318W, strain mcm21, stronger effect = lower value
[12] = S. cerevisiae deletion strains, locus YDR388W, stronger effect = lower value
[13] = S. cerevisiae deletion strains, locus YDR502C, strain sam2, stronger effect = lower value
[14] = S. cerevisiae deletion strains, locus YEL061C, strain CIN8, stronger effect = lower value
[15] = S. cerevisiae deletion strains, locus YER110C, stronger effect = lower value
[16] = S. cerevisiae deletion strains, locus YER155C, strain BEM2, stronger effect = lower value
[17] = S. cerevisiae deletion strains, locus YER167W, strain BCK2, stronger effect = lower value
[18] = S. cerevisiae deletion strains, locus YGL078C, strain dbp3, stronger effect = lower value
[19] = S. cerevisiae deletion strains, locus YGL086W, strain mad1, stronger effect = lower value
[20] = S. cerevisiae deletion strains, locus YGL248W, strain PDE1, stronger effect = lower value
[21] = S. cerevisiae deletion strains, locus YGR078C, strain PAC10, stronger effect = lower value
[22] = S. cerevisiae deletion strains, locus YGR135W, strain pre9, stronger effect = lower value
[23] = S. cerevisiae deletion strains, locus YGR229C, strain SMI1, stronger effect = lower value
[24] = S. cerevisiae deletion strains, locus YGR252W, strain gcn5, stronger effect = lower value
[25] = S. cerevisiae deletion strains, locus YHR030C, strain SLT2, stronger effect = lower value
[26] = S. cerevisiae deletion strains, locus YHR079C, strain IRE1 (second series), stronger effect = lower value
[27] = S. cerevisiae deletion strains, locus YHR079C, strain IRE1, stronger effect = lower value
[28] = S. cerevisiae deletion strains, locus YHR094C, strain hxt1, stronger effect = lower value
[29] = S. cerevisiae deletion strains, locus YHR129C, strain ARP1, stronger effect = lower value
[30] = S. cerevisiae deletion strains, locus YHR200W, strain rpn10, stronger effect = lower value
[31] = S. cerevisiae deletion strains, locus YIL066C, strain RNR3, stronger effect = lower value
[32] = S. cerevisiae deletion strains, locus YIL073C, strain SPO22, stronger effect = lower value
[33] = S. cerevisiae deletion strains, locus YIL125W, strain kgd1, stronger effect = lower value
[34] = S. cerevisiae deletion strains, locus YIR030C, strain dcg1, stronger effect = lower value
[35] = S. cerevisiae deletion strains, locus YJL095W, strain BCK1, stronger effect = lower value
[36] = S. cerevisiae deletion strains, locus YJL134W, strain LCB3, stronger effect = lower value
[37] = S. cerevisiae deletion strains, locus YJL168C, strain set2, stronger effect = lower value
[38] = S. cerevisiae deletion strains, locus YJL187C, strain SWE1 (second series), stronger effect = lower value
[39] = S. cerevisiae deletion strains, locus YJR043C, strain POL32, stronger effect = lower value
[40] = S. cerevisiae deletion strains, locus YJR066W, strain TOR1, stronger effect = lower value
[41] = S. cerevisiae deletion strains, locus YJR075W, strain HOC1, stronger effect = lower value
[42] = S. cerevisiae deletion strains, locus YKL009W, strain mrt4, stronger effect = lower value
[43] = S. cerevisiae deletion strains, locus YKL068W, stronger effect = lower value
[44] = S. cerevisiae deletion strains, locus YKL085W, strain MDH1 (second series), stronger effect = lower value
[45] = S. cerevisiae deletion strains, locus YKL085W, strain MDH1, stronger effect = lower value
[46] = S. cerevisiae deletion strains, locus YKL190W, strain CNB1, stronger effect = lower value
[47] = S. cerevisiae deletion strains, locus YKR001C, strain vps1, stronger effect = lower value
[48] = S. cerevisiae deletion strains, locus YLR039C, strain RIC1, stronger effect = lower value
[49] = S. cerevisiae deletion strains, locus YLR058C, strain SHM2, stronger effect = lower value
[50] = S. cerevisiae deletion strains, locus YLR102C, strain apc9, stronger effect = lower value
[51] = S. cerevisiae deletion strains, locus YLR113W, strain HOG1, stronger effect = lower value
[52] = S. cerevisiae deletion strains, locus YLR262C, strain YPT6, stronger effect = lower value
[53] = S. cerevisiae deletion strains, locus YLR268W, strain sec22, stronger effect = lower value
[54] = S. cerevisiae deletion strains, locus YLR330W, strain CHS5, stronger effect = lower value
[55] = S. cerevisiae deletion strains, locus YLR342W, strain FKS1 (second series), stronger effect = lower value
[56] = S. cerevisiae deletion strains, locus YLR371W, strain rom2, stronger effect = lower value
[57] = S. cerevisiae deletion strains, locus YLR418C, strain cdc73, stronger effect = lower value
[58] = S. cerevisiae deletion strains, locus YML016C, strain PPZ1, stronger effect = lower value
[59] = S. cerevisiae deletion strains, locus YML032C, strain rad52, stronger effect = lower value
[60] = S. cerevisiae deletion strains, locus YML124C, strain tub3, stronger effect = lower value
[61] = S. cerevisiae deletion strains, locus YMR078C, strain ctf18, stronger effect = lower value
[62] = S. cerevisiae deletion strains, locus YMR223W, strain ubp8, stronger effect = lower value
[63] = S. cerevisiae deletion strains, locus YMR263W, strain SAP30, stronger effect = lower value
[64] = S. cerevisiae deletion strains, locus YMR307W, strain GAS1, stronger effect = lower value
[65] = S. cerevisiae deletion strains, locus YNL067W, strain RPL9B, stronger effect = lower value
[66] = S. cerevisiae deletion strains, locus YNL183C, strain NPR1, stronger effect = lower value
[67] = S. cerevisiae deletion strains, locus YNL233W, strain BNI4, stronger effect = lower value
[68] = S. cerevisiae deletion strains, locus YNL250W, strain rad50, stronger effect = lower value
[69] = S. cerevisiae deletion strains, locus YNL271C, strain bni1, stronger effect = lower value
[70] = S. cerevisiae deletion strains, locus YNL298W, strain CLA4, stronger effect = lower value
[71] = S. cerevisiae deletion strains, locus YNL307C, strain MCK1, stronger effect = lower value
[72] = S. cerevisiae deletion strains, locus YNL322C, strain KRE1, stronger effect = lower value
[73] = S. cerevisiae deletion strains, locus YNR052C, strain pop2, stronger effect = lower value
[74] = S. cerevisiae deletion strains, locus YOL006C, strain TOP1, stronger effect = lower value
[75] = S. cerevisiae deletion strains, locus YOL012C, strain htz1
[76] = S. cerevisiae deletion strains, locus YOL147C, strain pex11, stronger effect = lower value
[77] = S. cerevisiae deletion strains, locus YOR061W, strain CKA2, stronger effect = lower value
[78] = S. cerevisiae deletion strains, locus YOR069W, strain VPS5, stronger effect = lower value
[79] = S. cerevisiae deletion strains, locus YOR136W, strain idh2, stronger effect = lower value
[80] = S. cerevisiae deletion strains, locus YOR144C, strain elg1, stronger effect = lower value
[81] = S. cerevisiae deletion strains, locus YOR184W, strain ser1, stronger effect = lower value
[82] = S. cerevisiae deletion strains, locus YOR231W, strain MKK1, stronger effect = lower value
[83] = S. cerevisiae deletion strains, locus YOR316C, strain cot1, stronger effect = lower value
[84] = S. cerevisiae deletion strains, locus YPL055C, strain LGE1, stronger effect = lower value
[85] = S. cerevisiae deletion strains, locus YPL256C, strain CLN2, stronger effect = lower value
[86] = S. cerevisiae deletion strains, locus YPR119W, strain clb2, stronger effect = lower value
[87] = S. cerevisiae deletion strains, locus YPR141C, strain kar3, stronger effect = lower value
[88] = S. cerevisiae deletion strains, locus YPR163C, strain tif3, stronger effect = lower value
[89] = S. cerevisiae deletion strains, locus YPR167C, strain met16, stronger effect = lower value
[90] = S. cerevisiae deletion strains, strain wtn01, stronger effect = lower value
[91] = S. cerevisiae strains, strain wild type, stronger effect = lower value

Measured: normalized growth

COc1ccc2c(=O)c(OC)c(-c3ccccc3)oc2c1
0.454 (active) and 0.941 (inactive): [35]
inactive: [2] 0.966 | [3] 0.945 | [7] 0.951 | [12] 0.929 | [15] 0.932 | [18] 0.939 | [26] 0.943 | [27] 0.925 | [28] 0.977 | [32] 0.862 | [33] 0.975 | [34] 0.928 | [36] 0.951 | [37] 0.97 | [40] 0.867 | [41] 0.89 | [42] 0.901 | [43] 0.975 | [44] 0.974 | [45] 0.974 | [46] 0.923 | [48] 0.906 | [50] 0.95 | [51] 0.931 | [52] 0.901 | [58] 0.947 | [60] 0.941 | [64] 0.658 | [66] 0.916 | [68] 0.969 | [69] 0.921 | [72] 0.95 | [75] 0.856 | [77] 0.942 | [79] 0.95 | [82] 0.921 | [83] 0.953 | [85] 0.932 | [86] 0.936 | [87] 0.978
0.646 (active) and 0.936 (inactive): [25]
active: [1] 0.758 | [4] 0.83 | [5] 0.713 | [6] 0.855 | [8] 0.829 | [9] 0.855 | [10] 0.68 | [11] 0.863 | [13] 0.836 | [14] 0.891 | [16] 0.893 | [17] 0.858 | [19] 0.867 | [20] 0.831 | [21] 0.743 | [22] 0.754 | [23] 0.477 | [24] 0.582 | [29] 0.858 | [30] 0.892 | [31] 0.771 | [38] 0.859 | [39] 0.797 | [47] 0.848 | [49] 0.888 | [53] 0.866 | [54] 0.752 | [55] 0.723 | [56] 0.794 | [57] 0.532 | [59] 0.723 | [61] 0.893 | [62] 0.845 | [63] 0.845 | [65] 0.856 | [67] 0.717 | [70] 0.894 | [71] 0.676 | [73] 0.882 | [74] 0.396 | [76] 0.904 | [78] 0.909 | [80] 0.924 | [81] 0.622 | [84] 0.752 | [88] 0.853 | [89] 0.901 | [90] 0.887 | [91] 0.884

COc1ccc2oc(-c3ccccc3)c(OC)c(=O)c2c1
active: S. cerevisiae deletion strains, locus YAL013W, strain DEP1, stronger effect = lower value 0.903 | [3] 0.906 | [4] 0.846 | [5] 0.71 | [6] 0.888 | S. cerevisiae deletion strains, locus YDL134C, strain PPH21, stronger effect = lower value 0.828 | [8] 0.858 | [9] 0.887 | [10] 0.719 | [11] 0.808 | [12] 0.892 | [13] 0.867 | [15] 0.861 | [17] 0.801 | [19] 0.882 | [20] 0.814 | [21] 0.748 | [22] 0.784 | [23] 0.58 | [24] 0.68 | [26] 0.828 | [29] 0.874 | [30] 0.897 | [34] 0.879 | [37] 0.912 | [38] 0.855 | [41] 0.844 | [42] 0.877 | [47] 0.764 | [49] 0.88 | [53] 0.807 | [54] 0.899 | [55] 0.69 | [57] 0.592 | [58] 0.919 | [59] 0.53 | [60] 0.924 | [61] 0.805 | [62] 0.83 | [63] 0.838 | [65] 0.837 | [67] 0.78 | [69] 0.916 | [70] 0.884 | [71] 0.29 | [73] 0.899 | [74] 0.359 | [76] 0.854 | [80] 0.92 | [81] 0.684 | [83] 0.916 | [86] 0.919 | [88] 0.634 | [89] 0.916 | [90] 0.832 | [91] 0.895
inactive: [1] 0.925 | [2] 0.929 | [7] 0.923 | S. cerevisiae deletion strains, locus YDR150W, strain NUM1, stronger effect = lower value 0.944 | [14] 0.938 | [16] 0.926 | [18] 0.956 | [27] 0.926 | [28] 0.936 | [31] 0.882 | [32] 0.803 | [33] 0.956 | [36] 0.946 | [39] 0.863 | [40] 0.867 | [43] 0.96 | [44] 0.945 | [45] 0.945 | [46] 0.922 | [48] 0.778 | [50] 0.93 | [51] 0.937 | [52] 0.801 | [56] 0.932 | [64] 0.652 | S. cerevisiae deletion strains, locus YNL128W, strain TEP1, stronger effect = lower value 0.942 | S. cerevisiae deletion strains, locus YNL153C, strain GIM3, stronger effect = lower value 0.891 | [66] 0.88 | [68] 0.9 | [72] 0.947 | [75] 0.77 | [77] 0.937 | [78] 0.979 | [79] 0.922 | [82] 0.918 | [84] 0.767 | S. cerevisiae deletion strains, locus YPL241C, strain CIN2, stronger effect = lower value 0.959 | [85] 0.939 | [87] 0.944
0.426 (active) and 0.93 (inactive): [35]
0.674 (active) and 0.934 (inactive): [25]
